# High-throughput results from PubChem.
# The list is not random: actives were taken first. Their share in the collection is about 1.5%.
# Her2 expr inh: Her2 kinase expression inhibition | P04626 | SKBR-3 HER2 protein level, AlphaScreen, 18-24 h; active compounds read low | HER2 level % of control, % at 10 µM | actives 0.69% (n = 65,000);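 active means HER2 level under 5% of the carrier-only control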;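 further: 100% = DMSO carrier and 0% = 500 nM PU-H71 HSP90 inhibitor; lower value means stronger loss of Her2 protein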
# C1s inh: blocks human complement C1s protease activity; P09871; purified C1s, fluorogenic AMC substrate, pooled mixtures; mean inhibition % of two 10-compound mixtures (active compounds read high), % at 5 µM (by protocol); AID 538; actives 0.16% (n = 62,000);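 active means inhibition above 20% in each of the two 10-compound mixture wells holding the compound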;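 further: 0% = enzyme wells lacking compound mixture and 100% = no-enzyme blank wells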
# Cathepsin G inh: blocks human cathepsin G enzyme activity; inhibition, % at 5 µM (by protocol); P08311; purified enzyme, AMC-tetrapeptide fluorescence, pooled mixtures; actives 0.2% (n = 62,000); AID 581;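 active means inhibition above 20% in each of the two mixture wells holding the compound; inactive means inhibition of 20% or less in either well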;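 further: 0% = enzyme control without mixture and 100% = blank lacking enzyme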
# SK-BR-3 tox 24h: SK-BR-3 proliferation inhibitors | SK-BR-3 viability, CellTiter-Glo ATP luminescence, 24 h; active compounds read low | actives 0.47% (n = 41,000) | viability, % at 10 µM | AID 847;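 active means viability at or below the median of all test compounds minus 3 SD, in both replicates if run twice, cut at about 45% in these data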;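 further: 100% = median untreated cell wells and 0% = median positive control drug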
# FXIa mix inh: inhibitors of human coagulation factor XIa, pooled mixtures | P03951 | inhibition, % at 5 µM | actives 0.19% (n = 62,000) | purified FXIa, fluorogenic substrate;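 further: each value is inhibition by a whole ten-compound pool holding the compound; 0% = enzyme with no mixture and 100% = wells lacking enzyme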
# FXIIa inh mix: inhibitors of human coagulation factor XIIa, pooled mixtures. P00748. inhibition, % at 5 µM. purified FXIIa, fluorogenic substrate. AID 684. actives 0.2% (n = 62,000);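 further: 0% = enzyme without compound and 100% = no enzyme blank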
# * marks the source's active call; other numbers are inactive results; . = no result given. Unless noted, no stated cut-off is given here; in the data, active means inhibition above about 20% (passing the limit was not always enough); inactive means the rest.
SMILES,Her2 expr inh,C1s inh,Cathepsin G inh,SK-BR-3 tox 24h,FXIa mix inh,FXIIa inh mix
COc1ccc(N2C(=O)C(CC(=O)O)S/C2=C\C(C)=O)cc1 (centres undefined),86,-22,7,31*,1,4
COCCN1C(=O)c2ccccc2C(C(=O)NCCCN2CCCC2)C1c1c[nH]c2ccccc12 (centres undefined),87,3,5,92,37*,8
COc1ccc(-n2c(CNC(=O)c3ccc(S(=O)(=O)N4CCCC4)cc3)n[nH]c2=S)cc1,95,1,6,87,-5,22*
COc1cc2c(C(=O)Nc3ccc4c(c3)OCO4)cn(CC(C)C)c(=O)c2cc1OC,62,10,7,89,0,11
O=C(NCCN1CCOCC1)c1noc2c1CCc1ccccc1-2,95,20,90*,85,15,2
COc1ccc(N=c2oc3c(OC)cccc3cc2C(=O)NCc2ccco2)c(OC)c1,45,-43,-7,67,1,1
COC(=O)C1=C(CN2CCCc3ccccc32)NC(=O)NC1c1ccc(F)cc1 (centres undefined),96,3,6,.,2,-5
CCCCNC(=O)c1cn(C)c2ccc(S(=O)(=O)N3CCOCC3)cc2c1=O,96,4,0,.,8,6
COc1ccccc1N1CCN(C(=O)COc2ccc(Cl)cc2)CC1,72,-22,3,.,-2,3
O=C(NCCCn1ccnc1)c1cn(Cc2ccc(F)cc2)nn1,112,2,8,135,1,-22
COc1ccccc1CN(Cc1cc2cc(C)ccc2[nH]c1=O)Cc1nnnn1CC1CCCO1 (centres undefined),89,0,0,37*,-1,-4
CCn1c(C)nc2cc(C(=O)OCCC(F)(F)F)ccc21,118,-40,1,.,7,-5
CC(c1ccco1)N(C(=O)c1ccc(Cl)s1)c1ccccn1 (centres undefined),134,17,13,.,9,0
CC1CCN(S(=O)(=O)c2cccc(C(=O)NCc3cccs3)c2)CC1,82,23*,16,77,7,4
FC(F)(F)c1ccc(N2CCOCC2)c(Nc2nc3ccccc3n3cnnc23)c1,-16*,-1,8,.,-9,-7
O=C(CSc1ccc2nnc(-c3ccccn3)n2n1)NCC1CCCO1 (centres undefined),105,11,6,.,7,8
CCCS(=O)(=O)N1CCC(C(=O)N2CCC(Cc3ccccc3)CC2)CC1,-27*,3,4,.,9,-19
CC(=O)Nc1ccc(C(=O)Nc2ccc3c(c2)OCO3)cc1,86,2,8,.,6,-18
CC(CCCC(C)(C)O)NCCO (centres undefined),135,-24,1,113,7,8
Cc1ccccc1NC(=O)C1CCCN(S(=O)(=O)c2cnc[nH]2)C1 (centres undefined),97,-10,-6,.,4,-1
COc1ccc(-c2cc(C(=O)Nc3c(C)nn(Cc4ccccc4Cl)c3C)no2)cc1,87,10,52*,.,24,14
CCOC(=O)C(C)Oc1nc(Oc2ccccc2)nc(N(C)C)n1 (centres undefined),104,.,.,85,.,.
Cc1c(-c2cccs2)[n+](=O)c2c(n1[O-])CCCC2,-31*,.,.,103,.,.
COc1ccc(S(=O)(=O)N2CCN(CC(=O)Nc3cc(C(F)(F)F)ccc3Cl)CC2)cc1,31,13,10,.,4,2
Cc1ccc2[nH]c(=O)c(CN(CCCN3CCOCC3)C(=O)Nc3cccc(Cl)c3)cc2c1,77,8,12,76,5,-1
SMILES,Her2 expr inh,C1s inh,Cathepsin G inh,SK-BR-3 tox 24h,FXIa mix inh,FXIIa inh mix
C=CCn1c(SCC(=O)NCc2ccc3c(c2)OCO3)nnc1C1COc2ccccc2O1 (centres undefined),97,7,12,.,33*,13
O=c1[nH]c(CN2CCN(CCO)CC2)nc2ccccc12,90,.,.,85,.,.
Cc1ccc(C)n1-c1ccc(-c2nnco2)cc1,90,3,-5,.,7,-8
CCOc1ccc(NC(=O)C/C(N)=N/O)cc1,-21*,9,6,78,6,4
Cc1nnc(SCC(=O)c2c(N)n(C)c(=O)n(C)c2=O)[nH]c1=O,105,-1,5,.,4,13
COC(=O)c1sc(S(=O)(=O)N2CCCCC2)c(C(=O)OC)c1C,81,15,5,110,11,7
Cc1cc(C(=O)Nc2c(C)nn(Cc3c(Cl)cccc3Cl)c2C)no1,90,-35,-5,89,3,11
CSCC[C@H](NC(=O)NCc1ccc(F)cc1)C(=O)O,-15*,-2,2,100,5,4
COC(=O)c1ccccc1NC(=O)CN1CCN(C23CC4CC(CC(C4)C2)C3)CC1,109,39,-7,41*,7,8
Cn1cccc1C(C(=O)NC1CCCCC1)N(C(=O)Cc1cccs1)c1ccc2c(c1)OCCO2 (centres undefined),80,7,8,85,4,-16
CC(C)C(NC(=O)c1ccccc1NC(=O)c1ccco1)C(=O)O (centres undefined),80,-3,4,82,12,-2
COc1ccc(S(=O)(=O)N2CCC(NC(=O)Nc3ccc(C)cc3)CC2)cc1,93,4,1,110,4,22*
COc1ccccc1-c1noc(CCC(=O)Nc2ccccc2Cl)n1,101,-4,-6,111,4,3
CCn1c(SCC(=O)NCCOC)nc2sc(C)c(C)c2c1=O,105,-12,-9,.,-3,13
COc1cc(C2c3c(oc4c(C)cc(C)cc4c3=O)C(=O)N2Cc2cccnc2)ccc1O (centres undefined),80,18,15,35*,6,13
Cc1nc2ccccn2c1P(=O)(N1CCCCC1)N1CCCCC1,94,-5,4,.,6,20*
CCCc1[nH]nc2c1C(c1cn[nH]c1-c1ccc(F)cc1)C(C#N)=C(N)O2 (centres undefined),17,17,13,91,21*,1
COc1ccc(-c2nnc(NC(=O)c3ccc(S(=O)(=O)N4COCC4(C)C)cc3)o2)cc1,73,12,1,70,6,3
Cc1onc(-c2ccccc2)c1C(=O)Nc1sc2c(c1C#N)CCC2,68,-30,-5,44*,4,1
O=C(c1cc2ccccc2o1)c1cccs1,59,17,11,92,7,3
CCC(=O)Nc1ccc(C(=O)Nc2ccc3c(c2)OCO3)cc1,105,21*,16,60,7,0
CC(=O)c1ccc(-n2nncc2C(C)(C)C)cc1,129,-2,-1,74,1,34*
CCCCCNC(=O)C(C#N)c1nc2ccccc2nc1N1CCCC1 (centres undefined),-23*,-28,4,74,-9,6
COC(=O)c1ccsc1NC(=O)c1ccc2c(c1)OCCO2,51,-8,-4,.,3,8
COc1ccc(CCn2c(=S)[nH]c3cc(C(=O)NCc4ccco4)ccc3c2=O)cc1OC,14,-8,4,.,-4,3
Cc1nnc2sc(-c3cccc(NC(=O)c4ccc(-c5cccc(Cl)c5)o4)c3)nn12,85,1,-1,80,11,2
